An excerpt weighted towards active compounds, which were near 12% of everything screened.
PLK1 PBD block: inhibitors of human PLK1 polo-box domain binding; AID 720504; Potency, µM, usual class: inhibitors; P53350; 360,000 tested, 2.8% active; Plk1 PBD binding of FITC phosphopeptide, fluorescence polarization; further: series mostly up to about 57 µM; nearly all actives have a fitted effect of over 65% in size
BAZ2B inh: BAZ2B (human) inhibition | Q9UIF8 | AlphaScreen BAZ2B-H3K14Ac peptide displacement | Potency, µM (doses to about 114 µM), actives largely listed as inhibitors | 360,000 tested, 4.4% active | AID 504333; further: nearly all actives have a fitted effect of over 60% in size
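Complex of BAZ2B and biotin-H3K14Ac (50 nM apiece) forms over 30 min at RT, then faces library compounds up to 110 uM for another 30 min; AlphaScreen beads added, 20 min dark incubation, luminescence read.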
G9a block: blocks human histone lysine methyltransferase G9a | Potency, µM (top dose mostly 102 µM), hits mostly inhibitors | 350,000 tested, 8.8% active | G9a H3K9 monomethylation, AlphaScreen, 2 h; further: nearly all actives have a fitted effect of over 75% in size
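Step 1: enzyme (final 20 nM) with compound, 15 min RT. Step 2: substrate peptide 500 nM and SAM 20 uM, 2 h RT. Step 3: anti-H3K9me1 antibody and AlphaScreen beads, 10 min, then plate read.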
HP1b binding inh: HP1-beta chromodomain-methylated histone interaction inhibition | AID 540317 | P83916 | 390,000 tested, 0.56% active | Potency, µM (doses to about 114 µM), usual class: inhibitors | AlphaScreen HP1-beta / biotin-H3K9me3 peptide binding; further: nearly all actives have a fitted effect of over 70% in size
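HP1-beta protein (50 nM final) preincubated 30 min at room temperature with biotinylated H3(1-18)K9me3 peptide (50 nM) in PBS pH 7.4, 0.01% Tween-20, then compound added for 30 min. AlphaScreen streptavidin donor/nickel chelate acceptor beads (10 ug/mL final), 30 min dark, luminescence read.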
PI5P4Ka inh: blocks human PI5P4K alpha kinase activity. P48426. PI5P4Kalpha enzyme, ADP-Glo luminescence, 60 min; active compounds read low. max response, %. 330,000 tested, 1.2% active. AID 652105; active means max response of -50% or lower; inconclusive means between -30% and -50%; inactive means -30% or higher; further: value at the top dose of about 77 µM
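qHTS, 1536-well: enzyme/substrate mix, compound by pin tool, 5 microM ATP final; RT 60 min; ADP-Glo reagents 1 (45 min) then 2 (30 min); luminescence.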
JMJD2A Tudor: inhibitors of human JMJD2A Tudor domain; O75164; AlphaScreen JMJD2A-Tudor / H3K4me3 peptide binding; Potency, µM (series often up to 114 µM), actives largely listed as inhibitors; 390,000 tested, 4.4% active; further: nearly all actives have a fitted effect of over 50% in size
Target sequence (O75164 whole entry, looked up, the tested form may be a part): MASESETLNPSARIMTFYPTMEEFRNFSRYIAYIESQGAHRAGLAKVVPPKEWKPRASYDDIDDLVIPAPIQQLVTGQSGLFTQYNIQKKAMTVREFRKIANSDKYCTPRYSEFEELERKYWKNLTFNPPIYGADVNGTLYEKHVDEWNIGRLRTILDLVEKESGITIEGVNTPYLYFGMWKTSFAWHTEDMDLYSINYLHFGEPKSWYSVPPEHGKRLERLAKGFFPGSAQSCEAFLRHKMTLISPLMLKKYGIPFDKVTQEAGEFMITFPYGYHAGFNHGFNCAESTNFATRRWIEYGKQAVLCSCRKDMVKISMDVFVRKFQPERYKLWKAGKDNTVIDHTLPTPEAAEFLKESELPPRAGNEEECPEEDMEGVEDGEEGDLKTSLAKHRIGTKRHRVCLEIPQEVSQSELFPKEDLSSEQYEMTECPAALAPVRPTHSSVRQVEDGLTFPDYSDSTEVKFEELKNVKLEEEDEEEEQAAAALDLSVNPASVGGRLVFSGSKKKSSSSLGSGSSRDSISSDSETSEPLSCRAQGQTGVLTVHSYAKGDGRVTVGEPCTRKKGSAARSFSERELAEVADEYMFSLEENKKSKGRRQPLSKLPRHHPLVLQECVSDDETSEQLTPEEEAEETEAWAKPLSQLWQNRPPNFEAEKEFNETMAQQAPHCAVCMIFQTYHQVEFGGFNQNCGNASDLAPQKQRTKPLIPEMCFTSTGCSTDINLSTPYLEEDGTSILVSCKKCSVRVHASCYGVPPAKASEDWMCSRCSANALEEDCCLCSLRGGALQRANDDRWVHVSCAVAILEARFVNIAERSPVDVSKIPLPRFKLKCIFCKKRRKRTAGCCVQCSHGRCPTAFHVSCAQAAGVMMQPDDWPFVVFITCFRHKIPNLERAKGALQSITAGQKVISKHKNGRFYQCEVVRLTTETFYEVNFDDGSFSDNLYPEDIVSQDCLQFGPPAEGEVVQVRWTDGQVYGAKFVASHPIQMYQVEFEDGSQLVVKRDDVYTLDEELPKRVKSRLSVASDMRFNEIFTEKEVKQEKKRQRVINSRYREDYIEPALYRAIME
Each line names hits and unclear results; the compound was inactive in the other large screens. Unless noted, the call rests on the fitted dose curve; in most records, active means well fitted curve in the direction sought with a large enough effect; inconclusive means small, poorly fitted or top-dose-only effect, or another doubt; inactive means no such curve, though single readings can be large; an effect the other way counts as inactive or inconclusive.

COC(=O)c1c[nH]n2c(=O)c(Cl)c(C)nc12	none
CC(=O)Nc1ccc(NC(=O)CSc2nccn2Cc2ccc(Cl)cc2)cc1	BAZ2B inh inconclusive
Nc1nonc1-n1nnc(C(=O)N/N=C/c2ccc(O)cc2)c1CN1CCCCCC1	PLK1 PBD block inconclusive, JMJD2A Tudor inconclusive (no result: BAZ2B inh, G9a block)
CCCCn1c(N)c(N(Cc2ccccc2OC)C(=O)c2cc(=O)[nH]c3ccccc23)c(=O)[nH]c1=O	G9a block 35µM
COc1cccc(-n2c(=O)c3c(C)c(C(=O)N(C)C)sc3n(CC(=O)Nc3ccc(C)cc3Cl)c2=O)c1	none (no result: PLK1 PBD block, PI5P4Ka inh)
COc1ccc(F)cc1-c1cc(C(=O)NCc2cccc(Cl)c2)[nH]n1	none (no result: BAZ2B inh, G9a block, HP1b binding inh, JMJD2A Tudor)
CC(C)Oc1cc(F)ccc1-c1cc(C(=O)NCCc2ccncc2)[nH]n1	none (no result: BAZ2B inh, G9a block, HP1b binding inh, JMJD2A Tudor)
Cc1cc(C)n2nc(SCc3nnc(-c4cccs4)o3)nc2n1	none
CCCS(=O)(=O)NC(=O)C1(C)CCCN(C(=O)c2cccc(C)c2C)C1 (centres undefined)	none (no result: BAZ2B inh, G9a block, HP1b binding inh, JMJD2A Tudor)
CCCCCOc1ccc(N2C(=O)CC(N(O)c3ccccc3)C2=O)cc1 (centres undefined)	G9a block 50µM (no result: PI5P4Ka inh)
Cc1ccc(-n2c(C)cc(C3=NNC(=NC4CC4)SC3)c2C)cc1C	BAZ2B inh 50µM, G9a block 45µM, HP1b binding inh inconclusive, JMJD2A Tudor 50µM
CCOc1ccc(/C=C2\SC(=S)N(C)C2=O)cc1OC	none (no result: G9a block)
C#CCOCCOCCOCCNc1nc(N2CCN(C(=O)CCCCCCCCCCNC(=O)Cn3cc(CCCCCN)nn3)CC2)nc(N2CCN(C(=O)CCCCCCCCCCNC(=O)[C@@H](CCSC)n3cc(CCO)nn3)CC2)n1	BAZ2B inh inconclusive, HP1b binding inh inconclusive, PI5P4Ka inh inconclusive, JMJD2A Tudor 79µM
CCOC(=O)C1=C(C)N=C2SC(C(=O)OC)=CC(=O)N2C1c1cccc(OC)c1 (centres undefined)	BAZ2B inh inconclusive, JMJD2A Tudor inconclusive
Cc1cc(SCC(=O)NC(=O)NCc2ccco2)nc2ccccc12	PLK1 PBD block inconclusive, G9a block inconclusive (no result: PI5P4Ka inh)
Cn1c(=O)c(C(=O)NCC2CCCO2)c(O)c2ccccc21 (centres undefined)	JMJD2A Tudor 28µM
CC(C)n1cc(C(N)=S)c(=O)n(Cc2ccccc2)c1=O	G9a block 50µM
CCOC(=O)c1cc2sc(C)cc2n1CCCN1C(=O)c2ccccc2C1=O	none
O=C(O)c1ccc(NC(=O)c2cccc(S(=O)(=O)Nc3ccc(C(=O)O)cc3)c2)cc1	none
O=C(CC1S/C(=N/N=C/C=C/c2ccccc2)NC1=O)Nc1ccc(C(=O)O)cc1 (centres undefined)	BAZ2B inh 79µM, G9a block inconclusive, PI5P4Ka inh -77
COc1ccc(N2CCN(S(=O)(=O)CCNC(=O)COc3cccc(OC)c3)CC2)cc1	none
CCCCOc1ccc(N2C(=O)CC(N(O)c3ccccc3)C2=O)cc1 (centres undefined)	none
NC(=O)CN1CCN(c2nc(-c3ccc(F)cc3)cs2)CC1	PLK1 PBD block 30µM
CC1(C)Cc2c(cnn2-c2cccc(F)c2)C(NC(=O)CSc2ccccn2)C1 (centres undefined)	none
CC(C)c1nn2c(=O)cc(COc3cccc(NC(=O)c4ccco4)c3)nc2s1	PLK1 PBD block 23.8µM
Cc1nc2c(C(=O)NCc3ccccc3)c[nH]n2c(=O)c1Cc1ccccc1Cl	HP1b binding inh inconclusive (no result: PLK1 PBD block, PI5P4Ka inh)
Cc1ccc(C2=Nc3ccccc3N(CC(=O)NCc3ccccc3Cl)C(=O)C2)cc1C	none (no result: PLK1 PBD block, PI5P4Ka inh)
Clc1ccc(-c2csc3ncnc(NCCN4CCOCC4)c23)cc1	none
O=C(NCC(c1cccs1)N1CCOCC1)c1ccccc1NS(=O)(=O)c1ccc(Cl)cc1 (centres undefined)	G9a block 71µM
CCOC(=O)c1cc2occc2n1CC(=O)Nc1ccc(OC)cc1OC	PLK1 PBD block inconclusive, BAZ2B inh inconclusive, G9a block 40µM, JMJD2A Tudor inconclusive (no result: PI5P4Ka inh)
C=CCOc1ccc(C2C(C(=O)c3ccco3)=C(O)C(=O)N2c2nnc(C)s2)cc1 (centres undefined)	PLK1 PBD block 21µM, BAZ2B inh 79µM, JMJD2A Tudor 28µM
COc1ccc2c(c1)-c1c(sn(-c3ccc(OC)c(OC)c3)c1=S)C(C)(C)N2	BAZ2B inh 10µM, G9a block 10µM, JMJD2A Tudor 35µM
CCN=c1scc(C)n1/N=C/c1cc(Br)c(O)c(OC)c1	BAZ2B inh 13µM, G9a block 10µM, HP1b binding inh inconclusive, JMJD2A Tudor 79µM
COc1ccc(CN2CCNC(=O)C2CC(=O)NCc2cc(C)n(C)n2)c(F)c1 (centres undefined)	G9a block 25µM
COc1ccccc1N1CCN(C(=O)c2ccc3nc[nH]c3c2)CC1	none
CCn1c(Cc2c(C)[nH]c3ccccc23)n[nH]c1=S	G9a block 1.8µM, JMJD2A Tudor 4µM
COc1ccc(C)cc1Nc1nc(N)c2ccccc2n1	G9a block inconclusive
COc1ccc(-n2nnnc2SCC(=O)N2CCN(C(=O)c3ccco3)CC2)cc1OC	PLK1 PBD block 18.9µM, PI5P4Ka inh inconclusive, JMJD2A Tudor inconclusive
O=C(Oc1ccc2ccc(O)cc2c1)C1CCCCC1	PLK1 PBD block 4.2µM, HP1b binding inh inconclusive, PI5P4Ka inh inconclusive, JMJD2A Tudor inconclusive
COc1ccc2nc3ccccc3[n+]([O-])c2c1	PLK1 PBD block 12µM (no result: BAZ2B inh, G9a block)
O=C(CNCc1ccccc1Cl)Nc1ccc2c(c1)OCCO2	BAZ2B inh 56.2µM, HP1b binding inh inconclusive, JMJD2A Tudor 28.2µM (no result: G9a block)
CCN1/C(=C\C(=S)Nc2ccccc2)Sc2ccccc21	PLK1 PBD block 24µM, BAZ2B inh inconclusive, G9a block inconclusive, HP1b binding inh inconclusive, JMJD2A Tudor 25µM
Cc1cccc(-n2[nH]c3c4c(ccc3c2=O)C(=O)c2ccccc2C4=O)c1	BAZ2B inh inconclusive, G9a block 14.1µM
Cc1cccc(C)c1NC(=O)CCSCCc1ccccn1	HP1b binding inh inconclusive (no result: PLK1 PBD block, PI5P4Ka inh)
COc1ccc(C2Nc3ccccc3C(=O)N2Cc2cccc3ccccc23)cc1COc1ccc(NC(C)=O)cc1 (centres undefined)	JMJD2A Tudor 79µM (no result: PLK1 PBD block, BAZ2B inh, G9a block, HP1b binding inh, PI5P4Ka inh)
Nc1c(C(=O)c2ccccc2)sc(Nc2ccc(Cl)c(Cl)c2)c1C(=O)Nc1ccccc1	BAZ2B inh 25µM, G9a block 13µM, HP1b binding inh inconclusive, JMJD2A Tudor 45µM (no result: PLK1 PBD block, PI5P4Ka inh)
N#Cc1c(Nc2ccccc2)sc(C(=O)c2ccccc2)c1N	BAZ2B inh inconclusive, G9a block 10µM, JMJD2A Tudor inconclusive

Assay outcomes: PubChem, National Center for Advancing Translational Sciences (NCATS)
